Assay outcomes (PubChem)
SMN2 splice enh = qHTS Assay for Enhancers of SMN2 Splice Variant Expression | HEK293 SMN2-luciferase splicing reporter, luminescence, 30-36 h | Potency, µM (series often up to 46.1 µM), actives largely listed as activators | 210,000 tested, 2.8% active | AID 1458, 2008; further: nearly all actives have a fitted effect of over 55% in size
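qHTS luciferase splicing reporter: luminescence rises when SMN2 exon 7 is included in transfected HEK293 cells. Compound exposure lasted 30-36 h at 37C, with 4.5 mM final sodium butyrate as control, followed by a ONE-Glo read.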
FLuc modulator = qHTS profiling assay for firefly luciferase inhibitor/activator using purifed enzyme and Km concentrations of substrates (counterscreen for miR-21 project); Luciferin 4-monooxygenase (Photinus pyralis), P08659; purified FLuc, Km substrates, luminescence inhibition; Potency, µM (series often up to 57.5 µM), hits mostly inhibitors; 360,000 tested, 6.9% active; AID 588342, 2011; further: nearly all actives have a fitted effect of over 55% in size
Target sequence (P08659 whole entry, looked up): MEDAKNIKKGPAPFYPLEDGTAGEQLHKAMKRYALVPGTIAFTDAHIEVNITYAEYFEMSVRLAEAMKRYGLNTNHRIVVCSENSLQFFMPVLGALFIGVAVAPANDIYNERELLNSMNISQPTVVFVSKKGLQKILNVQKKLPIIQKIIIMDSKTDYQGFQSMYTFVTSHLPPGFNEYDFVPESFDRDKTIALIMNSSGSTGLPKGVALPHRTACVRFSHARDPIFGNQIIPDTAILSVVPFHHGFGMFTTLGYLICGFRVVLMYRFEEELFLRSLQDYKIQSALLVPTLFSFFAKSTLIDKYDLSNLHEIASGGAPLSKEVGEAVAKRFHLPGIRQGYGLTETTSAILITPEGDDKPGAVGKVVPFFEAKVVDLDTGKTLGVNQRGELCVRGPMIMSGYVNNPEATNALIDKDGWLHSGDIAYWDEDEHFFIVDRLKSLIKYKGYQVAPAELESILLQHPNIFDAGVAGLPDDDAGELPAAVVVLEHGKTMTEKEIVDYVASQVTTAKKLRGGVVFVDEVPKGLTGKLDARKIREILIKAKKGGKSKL
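Biochemical qHTS of compounds, final roughly 60 µM downward over six points, against 10 nM purified firefly luciferase using Km concentrations of substrates (10 uM D-luciferin, 10 uM ATP) in Tris acetate pH 7.5 buffer; luminescence output.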
ELG1 genotoxic = qHTS screen for small molecules that induce genotoxicity in human embryonic kidney (HEK293T) cells expressing luciferase-tagged ELG1; AID 504466, 2011; Potency, µM (titrated, usually from 46 µM), actives largely listed as activators; 330,000 tested, 1.3% active; HEK293T ELG1-luciferase reporter, luminescence, 16 h; further: nearly all actives have a fitted effect of over 60% in size
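Genotoxic stress is detected as increased luminescence from luciferase-tagged ELG1 in HEK293T cells, measured with ONE-Glo after a 16 hr treatment at 37 °C.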
NPC1 prom act = qHTS Assay for NPC1 Promoter Activators; Huh7 NPC1 promoter luciferase reporter, 24 h; Potency, µM (doses to about 9.22 µM), most hits filed as activators; 320,000 tested, 2.4% active; further: nearly all actives have a fitted effect of over 60% in size
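In 1536-well qHTS, Huh7 cells harboring an NPC1 promoter–luciferase construct received compound for 24 h; activation was quantified by luminescence following luciferase reagent addition.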
p53 reactivation = qHTS assay for re-activators of p53 using a Luc reporter; H1299 p53-A138V BP100-luciferase reporter, luminescence, 24 h; Potency, µM (titrated, usually from 92.2 µM), actives largely listed as activators; 320,000 tested, 0.063% active; AID 504706, 2011; further: nearly all actives have a fitted effect of over 45% in size
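H1299 (p53-null), stable ts p53-A138V + BP100-Luc; 1000 cells/well, Opti-MEM/10% FBS; cpd 4 pt, 1:5; 24 h, 37 deg C, 5% CO2; detection reagent 10 min RT; luminescence.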
Rab9 promoter act = qHTS Assay for Rab9 Promoter Activators | Huh7 Rab9 promoter-luciferase reporter, luminescence, 24 h | Potency, µM (series often up to 9.22 µM), actives largely listed as activators | 320,000 tested, 2.8% active | AID 485297, 2010; further: nearly all actives have a fitted effect of over 60% in size
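Cell-based reporter: Huh7 stable for Rab9 promoter-driven luciferase, plated in reduced-serum medium with 10% FBS at 1500 cells/well, compound-treated 24 h at 37 °C, luminescence read after 10 min reagent.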
Of the large screens only hits and unclear results are named; the others gave an inactive call. The list is not random: actives were taken first. Their share in the collection is about 7.3%. The call rests on the fitted dose curve; in most records, active means well fitted curve in the direction sought with a large enough effect; inconclusive means small, poorly fitted or top-dose-only effect, or another doubt; inactive means no such curve, though single readings can be large; an effect the other way counts as inactive or inconclusive.

COC(=O)c1ccccc1Oc1cnc2ccccc2n1	none (no result: SMN2 splice enh)
O=C(CCn1c(=O)c2cccn2c2cccnc21)NCc1cccc(Br)c1	none (no result: SMN2 splice enh, ELG1 genotoxic, NPC1 prom act, p53 reactivation, Rab9 promoter act)
Cc1ccc(OCC(=O)Nc2ccc3c(c2)OC(F)(F)O3)c([N+](=O)[O-])n1	none
N#Cc1c(N2CCOCC2)nsc1-c1ccc(C(F)(F)F)cc1	FLuc modulator 7.57µM, ELG1 genotoxic inconclusive, NPC1 prom act inconclusive, Rab9 promoter act inconclusive (no result: SMN2 splice enh)
O=C(CSc1nc2ccccc2c(=O)n1CC1CCCO1)NCC1CCCO1 (configuration not stated)	none
N#C/C(=C(/O)c1ccco1)c1nc2ccccc2s1	FLuc modulator 8.49µM, NPC1 prom act 2.24µM, Rab9 promoter act 3.16µM
Cc1ccc(NC(=O)C(=O)NCC2CCCO2)cc1 (configuration not stated)	SMN2 splice enh 14.1µM, FLuc modulator inconclusive, ELG1 genotoxic inconclusive, NPC1 prom act inconclusive, Rab9 promoter act 3.98µM
Cc1ccccc1Nc1nc(-c2sc(NC(=O)c3ccccc3)nc2C)cs1	FLuc modulator 8.49µM
COc1ccc(Nc2nc(=O)c3cc([N+](=O)[O-])ccc3s2)cc1	none (no result: SMN2 splice enh)
COc1ccc(NC(=O)COC(=O)C2CC3C=CC2C3)cc1 (configuration not stated)	FLuc modulator 16.9µM
Cc1ccc(C(=O)/C=C/c2cn(CN3CCN(C)CC3)c3ccccc23)cc1	FLuc modulator 4.8µM, ELG1 genotoxic 15µM, NPC1 prom act inconclusive, p53 reactivation inconclusive, Rab9 promoter act inconclusive
CCOC(=O)C(=Cc1ccc(-c2ccsc2C(=O)OC)o1)C(=O)OCC	FLuc modulator 19µM
Cc1ccc(N2CC(C(=O)Nc3ccc(Br)cc3)CC2=O)cc1 (configuration not stated)	none (no result: SMN2 splice enh, ELG1 genotoxic, NPC1 prom act, p53 reactivation, Rab9 promoter act)
COCCNC(=O)CCc1nnc2ccc(N3CCC(C)CC3)nn12	none (no result: SMN2 splice enh)
O=C(/C=C/c1ccccc1[N+](=O)[O-])Nc1cccnc1	SMN2 splice enh 14.1µM, FLuc modulator 15.1µM, NPC1 prom act inconclusive, p53 reactivation inconclusive, Rab9 promoter act 2.82µM
COC(=O)c1ccc(Nc2cc(C)nc3ccc(C)cc23)cc1	none (no result: SMN2 splice enh)
COC(=O)c1ccc2nc(NC(=O)C3CC3)sc2c1	FLuc modulator 19µM, ELG1 genotoxic inconclusive, NPC1 prom act 2.2µM, p53 reactivation inconclusive, Rab9 promoter act inconclusive (no result: SMN2 splice enh)
Cc1ccn2cc(-c3cccc(NC(=O)c4cccs4)c3)nc2c1	SMN2 splice enh inconclusive, FLuc modulator 2.39µM, p53 reactivation inconclusive, Rab9 promoter act inconclusive
CCOc1ccc(-n2c(SCC(=O)Nc3cccc(Cl)c3)nc3c(oc4ccccc43)c2=O)cc1	none (no result: ELG1 genotoxic, NPC1 prom act, p53 reactivation, Rab9 promoter act)
COc1ccc(/C=N\NC(=O)c2sccc2C)cc1Cn1nc(C)cc1C	ELG1 genotoxic 9.2µM (no result: SMN2 splice enh)
O=C(COc1ccc(Cl)cc1Cl)c1ccc[nH]1	FLuc modulator 16.9µM, ELG1 genotoxic inconclusive, NPC1 prom act inconclusive, p53 reactivation inconclusive, Rab9 promoter act inconclusive (no result: SMN2 splice enh)
Cc1nn(CC2CCCCC2)c(N)c1-c1ccccc1	FLuc modulator 17µM, ELG1 genotoxic inconclusive, Rab9 promoter act inconclusive
O=C(CC1CCCCC1)Nc1nc2ccccc2s1	SMN2 splice enh 11.2µM, FLuc modulator inconclusive, ELG1 genotoxic inconclusive, NPC1 prom act 1.78µM, p53 reactivation inconclusive, Rab9 promoter act 1.58µM
N/C(=N\OC(=O)Cc1cccs1)c1ccc(Cl)cc1	FLuc modulator 13µM, ELG1 genotoxic inconclusive (no result: SMN2 splice enh)
Clc1ccc(Oc2ccccc2)c2ncccc12	none (no result: SMN2 splice enh)
NS(=O)(=O)c1ccc(-c2ccc(/C=N/NC(=O)c3ccccc3O)o2)cc1	FLuc modulator 6.75µM (no result: SMN2 splice enh)
Nc1ccc2nc(SCC(=O)N3CCOCC3)sc2c1	none (no result: SMN2 splice enh)
C=CCCC(=O)Nc1nc(C)c(-c2csc(Nc3cc(Cl)ccc3OC)n2)s1	none
CCOc1ccc(Nc2ncnc3c2nc2n3CCCC2)cc1	FLuc modulator 15.1µM (no result: SMN2 splice enh, ELG1 genotoxic, NPC1 prom act, p53 reactivation, Rab9 promoter act)
COc1ccc(C(=O)N2CC(=O)Nc3ccc(F)cc3C2c2ccc(F)cc2)c(OC)c1 (configuration not stated)	none (no result: ELG1 genotoxic, NPC1 prom act, p53 reactivation, Rab9 promoter act)
COc1ccc(CCNC(=O)Cn2c(=O)nc(-c3ccccc3F)c3cc(Cl)ccc32)cc1OC	none (no result: SMN2 splice enh, ELG1 genotoxic, NPC1 prom act, p53 reactivation, Rab9 promoter act)
O=C(c1cccc(F)c1)N1CCC[C@@]2(CCN(c3ccncc3)C2)C1	none (no result: FLuc modulator, ELG1 genotoxic, NPC1 prom act, p53 reactivation, Rab9 promoter act)
c1ccc(CNc2ccnc(-c3ccoc3)n2)cc1	none (no result: FLuc modulator, ELG1 genotoxic, NPC1 prom act, p53 reactivation, Rab9 promoter act)
O/N=C/c1ccccc1OCc1ccccc1Cl	none
Cc1ccc(-c2c(C(=O)N3CCN(c4cccc(C)c4)C(C)C3)oc(=O)c3ccccc23)cc1 (configuration not stated)	none (no result: ELG1 genotoxic, NPC1 prom act, p53 reactivation, Rab9 promoter act)
Cc1ccc(-c2cc(C(=O)N/N=C/c3c[nH]c4ccccc34)[nH]n2)cc1	FLuc modulator 11µM, p53 reactivation inconclusive
COc1ccc(-c2ccc(OC)cc2)cc1	FLuc modulator inconclusive, p53 reactivation inconclusive (no result: SMN2 splice enh)
O=C(CSc1nnc(NC(=O)c2c(F)cccc2F)s1)NCc1ccccc1	none (no result: SMN2 splice enh)
O=C(Nc1ccc2nc(SCC(=O)N3CCCC3)sc2c1)c1ccccc1F	FLuc modulator 24µM (no result: SMN2 splice enh, ELG1 genotoxic, NPC1 prom act, p53 reactivation, Rab9 promoter act)
CCc1nnc2c(Nc3ccc(Br)c(C)c3)nc3ccccc3n12	none (no result: SMN2 splice enh, ELG1 genotoxic, NPC1 prom act, p53 reactivation, Rab9 promoter act)
COCCn1c(=O)c(-c2cc(F)cc(F)c2)nc2cnc(Oc3ccc(OC)cc3)nc21	none (no result: FLuc modulator, ELG1 genotoxic, NPC1 prom act, p53 reactivation, Rab9 promoter act)
COc1ccc2c(c1)c(/C=N/Nc1nc3ccccc3[nH]1)c(C)n2C	FLuc modulator 9.53µM (no result: SMN2 splice enh)
Cc1cc(=O)oc2cc(NC(=O)c3cc(F)ccc3F)ccc12	ELG1 genotoxic inconclusive, NPC1 prom act inconclusive, Rab9 promoter act 2.51µM (no result: SMN2 splice enh, p53 reactivation)
CC1(C)Cc2c(sc(NC(=O)C(=O)N3CCCC3)c2C(N)=O)CO1	none (no result: SMN2 splice enh)
